Hits are enriched below; roughly 12% of the tested compounds scored in any of these assays.
Sm TGR inh – qHTS Assay for the Inhibitors of Schistosoma Mansoni Peroxiredoxins. purified TGR, DTNB reduction, TNB absorbance 405 nm. Potency, µM (highest dose often 114 µM), usual class: inhibitors. AID 485364, 2010. Schistosoma mansoni thioredoxin glutathione reductase (TGR), Q962Y6. 3% of 360,000 active; note: nearly all actives have a fitted effect of over 60% in size
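First, TGR (20 nM dispensed) and NADPH were mixed with compound. Second, a 15 min room-temperature incubation followed. Third, further NADPH and then DTNB were added to start the reaction. Finally, TNB absorbance was monitored kinetically.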
SARS PLpro yeast – qHTS of Yeast-based Assay for SARS-CoV PLP; S. cerevisiae expressing SARS-CoV PLpro, growth rescue; Potency, µM (highest dose often 32.9 µM), actives largely listed as activators; 0.19% of 330,000 active; AID 485353, 2010; calls by dose curve; note: nearly all actives have a fitted effect of over 55% in size
Pf growth 48h – Primary qHTS for delayed death inhibitors of the malarial parasite plastid, 48 hour incubation | AID 504832, 2011 | P. falciparum luciferase growth in erythrocytes, 48 h | Potency, µM (doses to about 28.7 µM), hits mostly inhibitors | 5.9% of 310,000 active
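Erythrocytes infected with P. falciparum carrying an integrated firefly luciferase reporter (2% hematocrit, 0.1% parasitemia final) were exposed to compounds in RPMI 1640 with 0.5% Albumax at 37 C, 5% CO2. Growth inhibition was scored as reduced luminescence.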
Pf growth 96h – Primary qHTS for delayed death inhibitors of the malarial parasite plastid, 96 hour incubation; P. falciparum luciferase reporter growth, 96 h; Potency, µM (doses to about 28.7 µM), actives largely listed as inhibitors; 6.9% of 320,000 active
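Plates of compound plus infected erythrocytes (2% hematocrit, 0.05% parasitemia final) incubate 96 hours, 37 C, 5% CO2. Detection reagent added; reduced luminescence from the parasites' luciferase reporter flags inhibition.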
AmpC inh no detg – qHTS Inhibitors of AmpC Beta-Lactamase (assay without detergent); AmpC nitrocefin hydrolysis, absorbance 480 nm, 0.0001% Triton; Potency, µM (highest dose often 57.1 µM), usual class: inhibitors; P00811; 0.52% of 330,000 active; note: nearly all actives have a fitted effect of over 20% in size
Target sequence (P00811 whole entry, looked up): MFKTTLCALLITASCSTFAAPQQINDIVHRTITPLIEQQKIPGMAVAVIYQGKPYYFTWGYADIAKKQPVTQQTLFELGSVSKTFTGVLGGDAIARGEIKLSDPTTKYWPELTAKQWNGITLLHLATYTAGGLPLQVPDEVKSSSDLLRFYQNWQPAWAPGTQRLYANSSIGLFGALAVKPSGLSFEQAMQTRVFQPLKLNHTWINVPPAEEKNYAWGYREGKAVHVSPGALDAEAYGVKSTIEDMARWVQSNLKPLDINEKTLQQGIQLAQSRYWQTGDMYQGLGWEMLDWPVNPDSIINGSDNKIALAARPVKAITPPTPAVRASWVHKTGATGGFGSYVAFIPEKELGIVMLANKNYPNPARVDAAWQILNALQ
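AmpC (5.3 nM in the dispensed reagent) in 20 mM phosphate pH 7.0 with 0.01% (detergent screen) or 0.0001% Triton X-100 was preincubated with compounds for 15 min at room temperature. Nitrocefin was then added from an 800 uM solution, and hydrolysis was followed at 480 nm.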
AmpC inh detg – qHTS Inhibitors of AmpC Beta-Lactamase (assay with detergent) | AID 485294, 2010 | Potency, µM (doses to about 114 µM), usual class: inhibitors | AmpC hydrolysis of nitrocefin, absorbance 480 nm, 0.01% Triton | 0.041% of 370,000 active | P00811; note: nearly all actives have a fitted effect of over 25% in size
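AmpC (5.3 nM in the dispensed reagent) in 20 mM phosphate pH 7.0 with 0.01% (detergent screen) or 0.0001% Triton X-100 was preincubated with compounds for 15 min at room temperature. Nitrocefin was then added from an 800 uM solution, and hydrolysis was followed at 480 nm.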
A number is an active result; . = inactive; ? = inconclusive; / = no result shown. Unless noted, calls come from the whole dose curve; as a rule, active = well fitted curve in the direction sought with a large enough effect; inconclusive = small, poorly fitted or top-dose-only effect, or another doubt; inactive = no such curve, though single readings can be large; an effect the other way counts as inactive or inconclusive.

SMILES	Sm TGR inh	SARS PLpro yeast	Pf growth 48h	Pf growth 96h	AmpC inh no detg	AmpC inh detg
COCCCN1C(=O)c2[nH]nc(-c3ccccc3O)c2C1c1ccc(Cl)cc1 (stereo not drawn)	.	.	?	?	.	.
CCCC[n+]1ccn(C2=C([O-])c3ccccc3C(=O)/C2=N\S(=O)(=O)c2ccc(Cl)cc2)c1	.	.	?	3.7µM	.	.
O=C(Nc1ccc(F)c(F)c1)c1ccc(F)c(S(=O)(=O)N2CCC3(CC2)OCCO3)c1	.	.	?	10µM	.	.
COc1cccc(N2CC(NC(=O)c3ccc(S(=O)(=O)N4CCOCC4)cc3)CC2=O)c1 (stereo not drawn)	.	/	/	/	/	.
Cc1cccc(-n2c(SCC(=O)c3c(N)n(C4CC4)c(=O)[nH]c3=O)nnc2N2CCOCC2)c1	.	.	?	5.22µM	.	.
COc1ccc(C(=O)OC2=C(C(=O)c3ccccc3)N(C)S(=O)(=O)c3ccccc32)cc1OC	.	/	/	/	/	.
O=[N+]([O-])c1ccc(Cl)c(S(=O)(=O)n2ccnc2)c1	.	.	2.9µM	.	.	.
CCN(CC)S(=O)(=O)c1cc(-c2nnc(-c3ccc(Br)cc3)o2)ccc1Cl	.	.	.	3.29µM	.	.
CCCS(=O)(=O)N1CCC(C(=O)N2CCCC2)CC1	.	.	.	12µM	.	.
COc1ccccc1N1CCN(C(=O)c2cc(-c3ccco3)on2)CC1	56.2µM	.	/	?	.	.
Cc1ccc(Cl)cc1NC(=O)CON=C(N)c1ccccc1	.	.	.	.	.	?
CCOC(=O)C1=C(C)N=c2s/c(=C\c3ccc(OCC(=O)O)cc3)c(=O)n2C1c1ccc(OC(C)C)cc1 (stereo not drawn)	.	.	?	0.41µM	.	?
CS(=O)(=O)N1N=C(c2ccco2)CC1c1ccccc1 (stereo not drawn)	?	.	.	.	.	.
CCCC(C)NC(=O)c1ccc2[nH]c3c(c2c1)CC(C)CC3 (stereo not drawn)	.	.	4.7µM	3.3µM	.	.
COc1cc(NC(=O)c2nn(C)c3c2COc2ccccc2-3)cc(OC)c1OC	32µM	/	/	/	/	.
CCCCCCCNC(=O)C1(CC2CC(c3ccc(Cl)cc3)=NO2)CCN(C(=O)c2ccccc2)CC1 (stereo not drawn)	.	.	?	9.28µM	.	.
OCCNCc1cc(Br)ccc1OCc1ccccc1	.	.	.	.	.	?
CCOC(=O)C(=CNc1nc(-c2ccccc2)c(C(=O)Nc2ccc(-c3ccccc3)cc2)s1)C(=O)OCC	.	?	?	14.7µM	.	.
Cc1ccc(C(=O)C=CNNC(=O)c2ccccc2)cc1	40µM	.	.	?	.	?
CCNC(=O)CN(c1ccc(CC)cc1)S(C)(=O)=O	.	.	/	.	.	?
O=C(c1ccncc1)N1CCN(S(=O)(=O)c2cccc(Cl)c2)CC1	.	.	.	?	.	.
CCC1CCCCN1S(=O)(=O)c1ccc(C(=O)Nc2sc3c(c2C(N)=O)CCC3)cc1 (stereo not drawn)	35µM	/	/	/	/	.
CCn1c(CN2CCCCC2)nc2cc(NC(=O)COc3ccc(C(C)(C)C)cc3)ccc21	.	/	/	/	/	.
Nc1cc(=O)n(Cc2ccccc2)c(=O)n1-c1ccc(Cl)cc1	.	.	10.4µM	?	.	.
COc1ccc(-c2nnn(CC(=O)N(Cc3ccccc3Cl)C(C(=O)NCC3CCCO3)c3ccco3)n2)cc1OC (stereo not drawn)	.	.	9.3µM	.	.	.
CCOC(=O)c1sc2nc(C)nc(SC(C)C(=O)N(C)c3ccccc3)c2c1C (stereo not drawn)	.	.	12µM	9.3µM	.	.
CCCCN(C)CCNC(=O)c1ccc(Cn2c(=S)[nH]c3ccc(Br)cc3c2=O)cc1	?	.	?	10µM	.	?
CCN(CC(=O)Nc1cc(Cl)ccc1C)C(=O)c1ccc2c(=O)n3c(nc2c1)CCC3	.	.	?	.	.	.

Screening data: PubChem, National Center for Advancing Translational Sciences (NCATS)
